Bioassay records: PubChem, several laboratories
Compounds with a hit are over-represented: about 5.4% of the library has one in this group of screens.
CSC inhib = cancer stem cell inhibition; cancer stem cell-like cells viability, luminescence; inhibition, % at 7.5 µM; 1.1% of 300,000 active; in the data active means inhibition above about 75%; inconclusive means no clear call, values can overlap the other calls; tested in HMLE shEcad cells
Calb FLC = C. albicans growth modulation with fluconazole; C. albicans CaCi-2 (fluconazole-resistant clinical isolate) + fluconazole, Alamar Blue growth, 48 h; growth inhibition, % (concentration not given with the values); 0.57% of 300,000 active;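 active means growth inhibition above about 58% in most replicates, limit read from the data, passing the limit was not always enough; inconclusive means exactly half the replicates above a set limit; inactive means most replicates below a set limit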;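 further: all wells also contain fluconazole at 8 µg/ml as a sub-toxic cotreatment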
Mdm2-MdmX inh = inhibitors of human Mdm2/MdmX interaction | O15151+Q00987 | SaOS-2 split-luciferase Mdm2/MdmX complementation, luminescence | inhibition, % at 8 µM | 3% of 330,000 active | AID 485346;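 active means inhibition of at least 50% at 8 µM in the primary screen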
Target sequence (O15151 whole entry, looked up): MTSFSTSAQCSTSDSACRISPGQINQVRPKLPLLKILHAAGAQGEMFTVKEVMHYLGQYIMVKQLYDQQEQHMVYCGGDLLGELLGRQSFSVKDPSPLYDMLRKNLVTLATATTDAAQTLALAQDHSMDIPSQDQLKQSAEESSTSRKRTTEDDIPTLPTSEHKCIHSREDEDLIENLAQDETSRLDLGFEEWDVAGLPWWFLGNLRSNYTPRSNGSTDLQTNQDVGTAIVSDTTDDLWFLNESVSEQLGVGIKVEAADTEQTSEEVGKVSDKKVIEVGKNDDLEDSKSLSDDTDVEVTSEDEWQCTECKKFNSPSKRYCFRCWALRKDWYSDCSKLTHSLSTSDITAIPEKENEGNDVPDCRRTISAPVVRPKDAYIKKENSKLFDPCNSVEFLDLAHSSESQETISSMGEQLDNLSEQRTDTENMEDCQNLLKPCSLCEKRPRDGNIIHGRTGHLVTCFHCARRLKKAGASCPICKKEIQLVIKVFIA
Target sequence (Q00987 whole entry, looked up): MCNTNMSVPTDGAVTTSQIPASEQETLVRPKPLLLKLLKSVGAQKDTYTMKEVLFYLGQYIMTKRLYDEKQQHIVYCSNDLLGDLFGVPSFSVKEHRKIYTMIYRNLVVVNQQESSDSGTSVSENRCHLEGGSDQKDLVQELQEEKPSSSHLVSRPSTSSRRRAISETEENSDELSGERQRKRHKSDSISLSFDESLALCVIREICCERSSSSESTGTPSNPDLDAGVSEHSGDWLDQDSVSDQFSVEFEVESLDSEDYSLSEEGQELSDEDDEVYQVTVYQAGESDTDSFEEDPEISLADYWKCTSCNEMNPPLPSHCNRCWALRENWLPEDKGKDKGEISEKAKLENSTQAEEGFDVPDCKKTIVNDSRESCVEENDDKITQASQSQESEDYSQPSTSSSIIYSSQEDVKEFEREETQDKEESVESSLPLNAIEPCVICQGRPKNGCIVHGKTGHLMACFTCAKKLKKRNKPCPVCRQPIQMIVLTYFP
Beta cell apopt = beta cell apoptosis inhibition | INS-1E cytokine-induced death, ATP luminescence, 48 h; percent of positive-control rescue, neutral wells zero | protection from apoptosis, % (no concentration beside the values) | 0.8% of 300,000 active;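 active means Every replicate reaches about 75%, or at least half do and their mean reaches it too, limit read from the data; inconclusive means At least half of replicates reach the limit but their mean does not; inactive means Under half of replicates reach the limit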;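 further: higher means more ATP so stronger rescue from cytokine killing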
SKKanGAS inh = inhibitors of SKKanGAS S. pyogenes growth in kanamycin (SK-promoter or general growth effect). BacTiter-Glo, 6 h. inhibition, % at 7.5 µM. 1.3% of 300,000 active. AID 1662;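 active means mean replicate score, as percent of positive control median, at least 50; inconclusive means mean below 50 but one replicate at or above 50; inactive means mean and every replicate below 50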;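 further: strain carries kanamycin resistance gene driven by streptokinase promoter and grows in 40 µg/ml kanamycin; loss of luminescence reflects streptokinase promoter inhibition or plain growth inhibition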
MPTP inh = blocks calcium-induced mitochondrial swelling. AID 602449. 1.4% of 360,000 active. inhibition, % at 10 µM. isolated mouse mitochondria, Ca2+ swelling absorbance, 30 min;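 active means inhibition of 50% or more, scaled per plate between neutral and stimulator controls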
Large screens that a line does not name were inactive.

Cc1oc2cc(Br)c(O)c(Br)c2c1-c1ccccc1	SKKanGAS inh 83 (no result: Mdm2-MdmX inh)
O=C(O)C1=CC(=C(c2ccc(O)c(C(=O)O)c2)c2ccc(O)c(C(=O)O)c2)C=CC1=O	none (no result: Calb FLC, Mdm2-MdmX inh, SKKanGAS inh, MPTP inh)
Cc1nc2ccccc2n1/N=C/c1ccc([N+](=O)[O-])s1	Beta cell apopt 109, SKKanGAS inh 92
O=C(N/N=C/c1ccc(OC2CSC2)cc1)c1ccccc1	CSC inhib 89
O=C(Nc1ccccn1)c1ccc(CN(c2ccccc2)S(=O)(=O)c2ccccc2)cc1	none (no result: Beta cell apopt)
COc1ccc(OC)c(/C=N/NC(=O)c2[nH]ncc2Br)c1	none
CCOc1ccc(-c2nnn(CC(=O)Nc3cc(OC)ccc3OC)n2)cc1OCC	none
COc1cc(/C=C/C(=O)N2CCCC2)cc(OC)c1OC	none
O=C(O)c1ccc(NC(=S)NC(=O)c2cncc(Br)c2)cc1	none
COc1cc(-c2nc(-c3ccc(NC(=O)c4ccc(Br)o4)cc3)no2)cc(OC)c1OC	CSC inhib 77
CCC(CNc1cc(OC)cc2cccnc12)NC1CCCCC1 (configuration not stated)	Beta cell apopt 101.4 (no result: Mdm2-MdmX inh)
Cc1n[nH]c(C)c1CCCCOc1ccccc1F	SKKanGAS inh 68
Cc1ccnc(NC(=O)c2ccc([N+](=O)[O-])s2)c1	Beta cell apopt 82
CC[n+]1c(C)sc2c3ccsc3ccc21	none
Cc1ccc([N+](=O)[O-])cc1-c1[nH]c(-c2ccc(O)c(O)c2)nc1-c1ccccc1	Calb FLC 112 (no result: Beta cell apopt)
COC(=O)C1CCN(C(=O)c2cc(-c3ccc(Cl)s3)nc3ccccc23)CC1	Beta cell apopt 101 (no result: CSC inhib, Calb FLC, SKKanGAS inh)
COC(=O)c1c(-c2cccs2)csc1NC(=O)c1cccnc1	Calb FLC 95
Cc1ccccc1NCc1ccc([N+](=O)[O-])s1	CSC inhib 94
O=C(c1ccc(Cl)cc1)c1oc2ccccc2c1CS(=O)(=O)c1ccccc1	none
O=C(NC12CC3CC(CC(C3)C1)C2)c1ccc(-c2ccc(Br)cc2)o1	SKKanGAS inh 56
Cc1ccc2c(c1)S/C(=C/c1ccc[n+](CCO)c1)N2C	Calb FLC inconclusive, Beta cell apopt 99.4
Cc1ccc(-c2ccc(/C=N/NC(=S)Nc3ccccc3)o2)cc1[N+](=O)[O-]	none
O=C(NCC(=O)N(Cc1ccccc1)C(C(=O)NC1CCCC1)c1ccncc1)c1ccco1 (configuration not stated)	none
COc1ccc(NC(=O)COC(=O)C2CCN(S(=O)(=O)c3cccs3)CC2)cc1OC	none (no result: Calb FLC, SKKanGAS inh)
O=C(c1ccc(Br)o1)N1N=C(c2ccc(Cl)cc2)CC1c1ccco1 (configuration not stated)	SKKanGAS inh 60
C[C@H](CO)N1C[C@H](C)[C@@H](CN(C)S(=O)(=O)c2ccc(Cl)cc2)Oc2ccc(NS(=O)(=O)c3ccccc3)cc2CC1=O	none (no result: Calb FLC, SKKanGAS inh)
CCCCCOc1ccc(NC(=O)CSc2cccc3cccnc23)cc1	none
COc1cc(/C=C/c2noc(-c3ccccc3O)n2)ccc1OC(C)=O	CSC inhib 103
O=C(Nc1ccc(N2CCN(C(=O)c3ccc(Cl)cc3)CC2)cc1)c1cccnc1	Beta cell apopt 104
O=C(CCN1C(=O)/C(=C\c2ccccc2)SC1=S)NNC(=O)c1ccccc1O	SKKanGAS inh 51
COc1ccc(N/N=C(/C(C)=O)N2CCCc3ccccc32)cc1	CSC inhib 88
COc1c(CC=C(C)C)cc(C2CC(=O)c3c(O)cc(O)cc3O2)c(CC=C(C)C)c1O (configuration not stated)	SKKanGAS inh 109 (no result: MPTP inh)
O=C1CCCCC/C1=N/Nc1ccc(OCc2ccccc2)cc1	Calb FLC 94
COCCSc1ccccc1C(=O)NCCCn1ccnc1	none
COc1ccccc1NC(=S)N(Cc1ccco1)Cc1cc2cc(C)cc(C)c2[nH]c1=O	none
CS(=O)(=O)c1ccc2nc(NC(=O)c3cccc(NS(=O)(=O)c4ccc(F)c(F)c4)c3)sc2c1	none
CC(=O)Nc1ccc(NC(=O)CSc2nnc(NC(=O)c3ccc(Br)o3)s2)cc1	SKKanGAS inh 73
O=C1C(=NO)CC(c2ccccc2)N1c1ccccc1 (configuration not stated)	none (no result: CSC inhib, Calb FLC, Mdm2-MdmX inh, Beta cell apopt, SKKanGAS inh)
COc1ccc(Nc2nnc(-c3ccccc3)c3ccccc23)cc1C(=O)N1CCCCC1	CSC inhib 96.9
CN1CCCN(C(=O)/C=C/c2ccc(Cl)cc2Cl)CC1	none
COc1ccc(S(=O)(=O)/N=C2/C=CC(=O)C(C)=C2C)cc1	none
Cc1ccc(NC(=O)COC(=O)COc2cccc3c2OC(C)(C)C3)cc1C	none
COc1cc(/C=C/C(=O)OCC(=O)c2c(N)n(C)c(=O)n(C)c2=O)ccc1O	SKKanGAS inh 58
CCC1CCCCN1C(=S)NC(=O)c1cccc([N+](=O)[O-])c1 (configuration not stated)	SKKanGAS inh 53
CCOC(=O)NNc1ccccc1	none
CC(C)c1nc(N2CCCC2)c(C#N)c2c1CCCC2	SKKanGAS inh 93
COCc1nnc(NC(=O)c2ccc(S(=O)(=O)N3CCCC3)cc2)o1	none
CCOC(=O)c1cc(-c2ccc(Cl)cc2)nc2c1c(C)nn2CCC#N	none (no result: CSC inhib)
CNC(=O)NC(=O)C(C)OC(=O)c1c2c(nc3ccccc13)/C(=C/c1cccs1)CC2 (configuration not stated)	CSC inhib 94
Cc1cccc(-n2[nH]c3c4c(ccc3c2=O)C(=O)c2ccccc2C4=O)c1	SKKanGAS inh 80
Cc1ccc(Cn2c(=N)n(CC(=O)c3ccccc3)c3ccccc32)cc1	Beta cell apopt 98
CCOc1cccc(/C=C/c2ccc3cccc(O)c3n2)c1OC	CSC inhib inconclusive, Calb FLC inconclusive, SKKanGAS inh 98 (no result: Beta cell apopt)
CC(C)NC(=O)c1ccc(CN2CCC(Cc3ccccc3)CC2)cc1	none
C(C#CCCCCCCCCC[n+]1ccccc1)#CCCCCCCCCC[n+]1ccccc1	CSC inhib 75, Calb FLC 110, Beta cell apopt 104, SKKanGAS inh 62 (no result: Mdm2-MdmX inh)
Cc1nc2ccccc2c(=O)n1/N=C/c1c(O)ccc2ccccc12	Beta cell apopt 85
O=C(O)c1[nH]c2ccc(Cl)cc2c1CC(=O)N1CCN(C(=O)c2ccco2)CC1	none
Cc1[nH]c(-c2ccc(F)cc2)cc1C(=O)N1CCN(c2cccc(Cl)c2)CC1	SKKanGAS inh 67
CC(=O)Oc1ccc(C(=O)Nc2ccc(C3(C#N)CCCC3)cc2)cc1	CSC inhib 96
O=C(CSc1nnc(-c2cccs2)o1)c1cccs1	none
CCN(CC)c1cccc(OC(=O)c2cccnc2Cl)c1	none (no result: Beta cell apopt)
Cc1ccc(NC(=O)CN(c2ccccc2F)S(C)(=O)=O)cc1	none
CC(/C=C1\SC(=S)N(CCC(=O)Nc2cccc(C(=O)O)c2)C1=O)=C\c1ccccc1	SKKanGAS inh 112 (no result: CSC inhib)
O=C(N/N=C/c1ccc2c(c1)OCO2)c1cccc2ccccc12	none (no result: CSC inhib)
